This note sets out measurements from PubChem BioAssay.

Values joined by “and” are separate entries in the source; they are usually repeats but may differ in a detail not shown here. Equal entries are not always repeated. Active and inactive are the calls of the source.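 The calls were made as follows, unless noted: active = normalized viability below 100% at a tested concentration; inactive = the rest.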

Test [1] is described as follows: sensitizers of A549 cells to miR-34 induction, primary screen, imaging, A549 dox-inducible miR-34, nuclei and caspase counts (AID 1347080;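 active = compounds whose cell count with miR-34 switched on is under 0.7 times the count with it off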). The conditions noted are these: A549 miR-34 inducible, Hoechst nuclei count, 48 h.
Test [2] is described as follows: modifiers of HSF1 nuclear foci, imaging, Selleck Cancer Library (AID 1347162; in the data active = plate-normalised HSF1 focus index below about 0.46). The conditions noted are these: human cells, at 10 µM; SSMD: measured here: HSF1 foci SSMD mean; cell count: measured here: cell number; plate-normalised HSF1 focus index: stronger effect = lower value.
Test [3] can be described thus: survival rescue of mitochondrial mutant cells in low glucose, primary screen, MELAS cybrids, Rieske KO mouse fibroblasts, CellTiter-Glo (AID 1508586;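 active = mean z-score across replicates of 1.96 or higher in either the MELAS or the Rieske mutant cell line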;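 also: z relative to plate mean and SD of compound and empty wells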). (In general: In ATP-based viability assays light output follows the ATP content of the culture.)
Test [4] can be described thus: ovarian cancer cell viability with rucaparib, profiling panel, oncology-focused library, rucaparib conditional (AID 1508598). The following applies: patient-derived ovarian cancer cells, CellTiter-Glo viability, 144 h, stronger effect = lower value.
Test [5] in a line: hESC survival regulators, cell-based (AID 493140; call rule not given here;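 also: cells exposed to compounds for four days before counting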). The following applies: human embryonic stem cell survival screen; stronger effect = higher value.
Test [6] in a line: inhibitors of Cryptococcus chitosan production, flow cytometry, Cibacron Brilliant Red staining (AID 1347148; call rule not given here;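 also: compound exposure lasted three days at 37 degrees C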). The conditions noted are these: Cryptococcus neoformans chitosan, stronger effect = lower value; at 10 µM unless noted.
Test [7] is described as follows: circadian clock period modulators, cell-based, LOPAC library, luminescence reporter (AID 2774; call rule not given here;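 also: values are relative to mean of DMSO wells on each plate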). The following applies: circadian reporter cells, at 7 µM, actives lie on both sides.
In test [8] the test system is Hepatitis C virus NS3 helicase. The experiment in a line: HCV NS3 helicase inhibitors, primary screen, biochemical, fluorescence polarization, LOPAC1280 library (AID 687035; in the data active = inhibition above about 37%). The conditions noted are these: Purified HCV NS3 helicase, Cy5-dT15 ssDNA binding fluorescence polarization; stronger effect = higher value; concentration not given here.
Test [9] in a line: Cy5 fluorescence quenching or enhancement artefacts, artefact control for HCV NS3 helicase inhibitor project, biochemical, LOPAC1280 (AID 687037; call rule not given here). The conditions noted are these: Cy5-DNA-NS3h complex fluorescence interference counterscreen. (The purpose of a counterscreen is to sort out artefacts and off-target activity.)
Test [10] in a line: phospholipid biosynthesis inhibitors in animal cells, primary screen, cell-based, LOPAC library, screen 4 (AID 1347384; call rule not given here). The following applies: phospholipid biosynthesis inhibition screen, at 10 µM.
The nature of test [11]: viability rescue of complex I mutant cybrids, primary screen, cell-based, galactose medium, ATP luminescence (AID 1645843;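 active = z-score of at least 1.8 in each of two replicates, scored against plate mean and spread of sample wells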;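 also: positive z means more ATP and so rescue of galactose-driven cybrid death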). The following applies: complex I mutant cybrid cells, 72 h, stronger effect = higher value.
Where [12] appears, read: stronger effect = lower value, cell number ratio, induced over uninduced.
[13] abbreviates: measured here: relative caspase fold change +Dox/-Dox.
Where [14] appears, read: measured here: total cells with miR-34 induction, stronger effect = lower value.
The mark [15] stands for this setting: measured here: total cells without miR-34 induction.
The mark [16] stands for this setting: MELAS cybrid survival, CellTiter-Glo 48 h, stronger effect = higher value.
Where [17] appears, read: Rieske KO mouse fibroblast survival, CellTiter-Glo 72 h.

Broadly, the viability is a read-out of living cells in per cent, often relative to untreated cells. Regarding `COc1ccc(C2=NC(c3ccc(Cl)cc3)C(c3ccc(Cl)cc3)N2C(=O)N2CCNC(=O)C2)c(OC(C)C)c1` (centres undefined), the fold change in test [1] (setting [12]) is 0.914 (inactive) and 0.912 (inactive) and 0.921 (inactive); in test [1] (setting [13]), 0.374 and 0.688 and 0.486. The cell count in test [1] (setting [14]) was 2920 and 2710 and 7580; in [1] (setting [15]), 3200 and 2970 and 8230; in test [2], 7540. The SSMD in [2] came out at 2.83. Also, the plate-normalised HSF1 focus index in test [2] is 1.18 (inactive). Moreover, the z-score in test [3] (setting [16]) is 0.254 (inactive) and -0.293 (inactive) and -0.371 (inactive); in [3] (setting [17]), 0.0375 and 0.393 and 0.654. Besides, the viability in test [4] (at 0.000305 µM, OCI-C5x cells, with rucaparib 10 µM, 100% = cells with rucaparib alone) was 120% (inactive); in test [4] (at 0.000305 µM, OCI-C5x cells, without rucaparib), 129% (inactive); in test [4] (at 0.000305 µM, OCI-P5x cells, with rucaparib 20 µM, 100% = cells with rucaparib alone) it was 108% (inactive); in test [4] (at 0.000305 µM, OCI-P5x cells, without rucaparib) it was 104% (inactive); in [4] (at 0.00122 µM, OCI-C5x cells, with rucaparib 10 µM, 100% = cells with rucaparib alone), 116% (inactive); in test [4] (at 0.00122 µM, OCI-C5x cells, without rucaparib), 136% (inactive). The viability in [4] (at 0.00122 µM, OCI-P5x cells, with rucaparib 20 µM, 100% = cells with rucaparib alone) is 104% (inactive); in [4] (at 0.00122 µM, OCI-P5x cells, without rucaparib), 93.6% (active); in test [4] (at 0.00488 µM, OCI-C5x cells, with rucaparib 10 µM, 100% = cells with rucaparib alone), 112% (inactive); in [4] (at 0.00488 µM, OCI-C5x cells, without rucaparib), 124% (inactive); in test [4] (at 0.00488 µM, OCI-P5x cells, with rucaparib 20 µM, 100% = cells with rucaparib alone), 96.2% (active); in test [4] (at 0.00488 µM, OCI-P5x cells, without rucaparib), 91.7% (active). Also, the viability in test [4] (at 0.0195 µM, OCI-C5x cells, with rucaparib 10 µM, 100% = cells with rucaparib alone) is 110% (inactive); in test [4] (at 0.0195 µM, OCI-C5x cells, without rucaparib), 128% (inactive); in [4] (at 0.0195 µM, OCI-P5x cells, with rucaparib 20 µM, 100% = cells with rucaparib alone), 97% (active); in [4] (at 0.0195 µM, OCI-P5x cells, without rucaparib) it was 93.4% (active); in [4] (at 0.0781 µM, OCI-C5x cells, with rucaparib 10 µM, 100% = cells with rucaparib alone) it was 108% (inactive); in test [4] (at 0.0781 µM, OCI-C5x cells, without rucaparib), 124% (inactive). Besides, the viability was 102% (inactive) in test [4] (at 0.0781 µM, OCI-P5x cells, with rucaparib 20 µM, 100% = cells with rucaparib alone); 95.5% (active) in [4] (at 0.0781 µM, OCI-P5x cells, without rucaparib); 113% (inactive) in test [4] (at 0.313 µM, OCI-C5x cells, with rucaparib 10 µM, 100% = cells with rucaparib alone); 115% (inactive) in test [4] (at 0.313 µM, OCI-C5x cells, without rucaparib); 97.6% (active) in test [4] (at 0.313 µM, OCI-P5x cells, with rucaparib 20 µM, 100% = cells with rucaparib alone); 86.9% (active) in test [4] (at 0.313 µM, OCI-P5x cells, without rucaparib). Further, the viability was 103% (inactive) in test [4] (at 1.25 µM, OCI-C5x cells, with rucaparib 10 µM, 100% = cells with rucaparib alone); 111% (inactive) in test [4] (at 1.25 µM, OCI-C5x cells, without rucaparib); 91.3% (active) in test [4] (at 1.25 µM, OCI-P5x cells, with rucaparib 20 µM, 100% = cells with rucaparib alone); 89.1% (active) in test [4] (at 1.25 µM, OCI-P5x cells, without rucaparib); 109% (inactive) in [4] (at 5 µM, OCI-C5x cells, with rucaparib 10 µM, 100% = cells with rucaparib alone); 104% (inactive) in [4] (at 5 µM, OCI-C5x cells, without rucaparib). The viability is 82.1% (active) in test [4] (at 5 µM, OCI-P5x cells, with rucaparib 20 µM, 100% = cells with rucaparib alone) and 90.4% (active) in test [4] (at 5 µM, OCI-P5x cells, without rucaparib).

Consider `CCCCC[C@H](O)/C=C/C1=C(CCCCCCC(=O)O)C(=O)CC1`, for which, in [5], the survival is 68.1 (inactive). The fold change was 0.976 (inactive) and 0.956 (inactive) in test [1] (setting [12]); 1.34 and 1.33 in test [1] (setting [13]). The cell count in test [1] (setting [14]) was 6120 and 6210; in test [1] (setting [15]), 6270 and 6500. The fold fluorescence in [6] is 3.81 (inactive).

What is called inhibition is the relative decrease from the control value, in per cent. On to `CNCCC(Oc1ccccc1C)c1ccccc1` (centres undefined), for which the period change in test [7] is 0.255 h (inactive). Also, in test [8], the inhibition is -5% (inactive). The fluorescence ratio (interference) in [9] was 0.9 (inactive). Besides, the fold change in test [1] (setting [12]) is 1.03 (inactive) and 0.898 (inactive) and 0.925 (inactive); in test [1] (setting [13]), 1.24 and 2 and 2.24. Further, the cell count in test [1] (setting [14]) was 9740 and 9090 and 9100; in test [1] (setting [15]), 9500 and 10100 and 9850. The molecule was called inactive in test [10]. In addition, the z-score in test [3] (setting [16]) is -0.0629 (inactive); in test [3] (setting [17]), -0.0775; in test [11], -0.235 (inactive) and -0.28 (inactive).

Consider `CCc1cncnc1N1CCN(Cc2nc3ccc(C(F)(F)F)cc3[nH]2)CC1`, for which the fold change was 0.998 (inactive) and 0.92 (inactive) in test [1] (setting [12]); 1.49 and 0.523 in [1] (setting [13]). Besides, the cell count in test [1] (setting [14]) is 6670 and 5920; in [1] (setting [15]), 6690 and 6430; in test [2], 7470. The same molecule yielded an SSMD in test [2] of 2.94. Also, the plate-normalised HSF1 focus index in test [2] is 1.18 (inactive). In test [10], the result was inactive. Moreover, the z-score in [3] (setting [16]) was 0.232 (inactive); in test [3] (setting [17]) it was 0.0669; in [11] it was -1.37 (inactive).
